Experimental data as given in PubChem BioAssay.
Potency and affinity values are given separately. Records with an inconclusive call do not appear. Calls of active or inactive are those of the source.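 Rule for the calls: active = falling signal with fitted half-maximal potency no higher than twice the top valid tested dose; inconclusive = poor fit quality, or flat fit spanning -70% to -30%; inactive = potency over limit, rising signal, or flat fit inside 30%.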

Assay: Cryptococcus neoformans growth inhibition, dose response, Alamar Blue, cherry-picks (AID 686998)
Settings: 24 h; series mostly up to 35 µM; activity change, negative = inhibition: at the top concentration

Activity change, negative = inhibition, inactive:
CN1C(=O)c2cc(NC(=O)Nc3ccc(Cl)cc3)ccc2OC[C@H]2O[C@@H](CC(=O)NCCN3CCCCC3)CC[C@@H]21 40.5%
CC(C)NC(=O)Nc1ccc2c(c1)C(=O)N([C@@H](C)CO)C[C@H](C)[C@@H](CN(C)Cc1ccc3c(c1)OCO3)OCCCC[C@@H](C)O2 15.8%
CC1CCCCN1C(=O)CSc1nc(C2CC2)nc2c1cnn2-c1ccccc1 (stereo not given) -28.9%
COc1cccc(S(=O)(=O)N2C[C@@H](O)COC[C@H]3O[C@H](CC(=O)Nc4ccccc4)CC[C@@H]32)c1 -6.45%
COc1ccc(N(CC(=O)NCCSCc2ccc(C)cc2)S(=O)(=O)c2ccccc2)cc1 -34%
C[C@@H]1CN([C@@H](C)CO)S(=O)(=O)c2ccc(C#CC3CC3)cc2O[C@H]1CN(C)CC1CCOCC1 11.1%
C[C@@H](NC(=O)C[C@@H]1CC[C@@H]2[C@H](COC[C@H](O)CN2Cc2cc(F)ccc2F)O1)c1ccccc1 -36.1%
COc1cc(C(=O)Oc2ccccc2N)cc(OC)c1OC 12.6%
CCCN1CCCC[C@H]1C(=O)Nc1c(C)cccc1C -22.5%
Cc1noc(C)c1NC(=O)Nc1ccc2c(c1)C(=O)N(C)[C@@H]1CC[C@H](CC(=O)N[C@H]3CCN(Cc4ccccc4)C3)O[C@@H]1CO2 -7.21%
COc1ccccc1CN1CC[C@H]2[C@H](CO)Nc3ccc(C#Cc4ccccc4)cc3[C@H]21 -20.2%
C[C@@H]1CN([C@@H](C)CO)C(=O)c2cc(NS(=O)(=O)c3ccc(F)cc3)ccc2O[C@@H](C)CCCCO[C@H]1CN(C)S(=O)(=O)c1ccc(F)cc1 5.48%
C[C@@H]1CN([C@@H](C)CO)C(=O)c2cc(NC(=O)Nc3cccc4ccccc34)ccc2O[C@@H]1CN(C)C(=O)Nc1ccccc1 44.6%
CC(C)NC(=O)Nc1ccc2c(c1)CC(=O)N([C@H](C)CO)C[C@H](C)[C@H](CN(C)S(=O)(=O)c1ccc(Cl)cc1)O2 21.2%
CC(C)(C)c1ccc(OCC(=O)NC(c2ccccc2)c2ccccc2)cc1 -19% [at 46 µM]
CN1C(=O)c2cc(NC(=O)NC3CCCC3)ccc2OC[C@H]2O[C@@H](CC(=O)NC3CCC3)CC[C@@H]21 4.05%
C[C@@H]1CN([C@H](C)CO)S(=O)(=O)c2ccc(C#Cc3ccc(F)cc3)cc2O[C@H]1CN(C)C(=O)NC1CCCC1 7.44%
C[C@@H]1CCCCO[C@H](CN(C)Cc2ccc3c(c2)OCO3)[C@H](C)CN([C@H](C)CO)C(=O)c2cc(NC(=O)Nc3cccc4ccccc34)ccc2O1 53.9%
C[C@@H]1CN([C@@H](C)CO)S(=O)(=O)c2ccc(C#Cc3ccccn3)cc2O[C@H]1CN(C)Cc1ccccc1 -31%
CO[C@H]1CN(C)C(=O)c2cc(NS(=O)(=O)CC(F)(F)F)ccc2OC[C@@H](C)N(Cc2cccnc2)C[C@@H]1C 25.5%
O=C(CN1CCOCC1)N1CC[C@@H]2[C@@H](CO)Nc3ccc(-c4ccccc4F)cc3[C@@H]21 -6.76%
COc1ccccc1C(=O)Nc1ccc2c(c1)C(=O)N(C)C[C@H](OC)[C@@H](C)CN(CC1CC1)[C@@H](C)CO2 -24.2%
O=C(Nc1ccccc1)N1CCCCN2[C@H](CO)[C@@H](c3ccc(C#CC4CC4)cc3)[C@@H]2C1 -30.2%
COc1ccc(C#Cc2ccc3c(c2)O[C@@H](CN(C)C(C)=O)[C@@H](C)CN([C@H](C)CO)S3(=O)=O)cc1 -21%
COc1ccc(C(=O)NC(=S)Nc2cccc(Cl)c2N2CCOCC2)cc1[N+](=O)[O-] -27.6%
N#Cc1ccc(-c2ccc3c(c2)[C@H]2[C@H](CCN2C(=O)Cc2ccccc2)[C@@H](CO)N3)cc1 0.57%
Cc1ccccc1CN(C)C[C@H]1OCc2cn(nn2)CCCC(=O)N([C@@H](C)CO)C[C@H]1C 22%
CCCC#Cc1ccc2c(c1)O[C@H](CN(C)CCC)[C@H](C)CN([C@@H](C)CO)S2(=O)=O -38.2%
C[C@@H]1CN([C@H](C)CO)C(=O)c2c(c3ccccc3n2C)-c2ccccc2CO[C@H]1CN(C)S(=O)(=O)c1ccc(Cl)cc1 44.6%
CCNC(=O)Nc1ccc2c(c1)C(=O)N(C)[C@H]1CC[C@H](CC(=O)Nc3ccccc3F)O[C@@H]1CO2 40.5%
C[C@@H]1CN([C@@H](C)CO)C(=O)c2cccc(NS(C)(=O)=O)c2O[C@@H]1CN(C)C(=O)Nc1ccc2c(c1)OCO2 5%
CCOc1ccc(C(=O)NC(=S)Nc2ccccc2N2CCC(C)CC2)cc1[N+](=O)[O-] -17.5%
CO[C@@H](CN(C)Cc1cc(F)ccc1F)[C@@H](C)CN([C@H](C)CO)S(=O)(=O)c1ccc(F)cc1 -6.31%
C[C@H](CO)N1C[C@H](C)[C@@H](CN(C)Cc2ccncc2)Oc2ccc(NC(=O)CCC(F)(F)F)cc2C1=O 21.6%
C[C@@H]1CN([C@@H](C)CO)C(=O)Cc2cc(NC(=O)Nc3cccc4ccccc34)ccc2O[C@@H]1CN(C)S(=O)(=O)c1cccs1 60.9%
CC=Cc1ccc2n(c1=O)C[C@H]1[C@H](CO)[C@@H](C(=O)N3CCc4ccccc4C3)N(C(=O)C3CC3)[C@@H]21 (mixture of isomers) -27.4%
COc1cccc(S(=O)(=O)Nc2ccc3c(c2)OC[C@H](C)NC[C@@H](C)[C@H](OC)CN(C)C3=O)c1 -30.8%
COCCNC(=O)C[C@H]1C=C[C@@H](NS(=O)(=O)c2ccc(C)cc2)[C@H](CO)O1 26%
C[C@H]1CN([C@@H](C)CO)C(=O)Cc2cc(NC(=O)CCCCCC(=O)Nc3ccccc3N)ccc2O[C@H]1CN(C)Cc1ccc2c(c1)OCO2 24.5%
C[C@@H]1CN([C@@H](C)CO)C(=O)CCCn2nncc2CO[C@@H]1CN(C)Cc1cccc(C(F)(F)F)c1 -1.76%
